Sampled rows, rich in hits. Any-hit rate of the full collection: about 2%.
Autophagy mod: alters autophagy in cells. MEF GFP-LC3 puncta imaging; test concentration mostly 10 µM. calls only at 10 µM (by protocol). 190,000 compounds, 0.98% hits;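 active = percentage of spot-positive cells more than 3 SD above its plate mean, without a fluorescence outlier flag or 80% toxicity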;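 note: spot-positive cell cutoff set from DMSO-treated cells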
Insulin prom inh: TRM-6 insulin promoter activity inhibition | TRM-6 cells (human fetal islet line), insulin promoter-eGFP reporter, imaging; reporter expression induced with tamoxifen | inhibition, % at 2 µM | 130,000 compounds, 0.9% hits | AID 1273;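 active = inhibition above the mean plus 3 SD, with well images judged a real hit on visual review, cut at about 60% in these data, passing the limit was not always enough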
eIF4E-4G inh: eIF4E/eIF4G interaction inhibition in translation initiation; P63073+Q04637; TR-FRET eIF4E-eIF4GI(517-606) binding, 2 h; inhibition, % at 21.7 µM; 220,000 compounds, 0.37% hits; AID 782;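 active = inhibition above about 30%, limit read from the data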;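 note: 0% = full FRET control wells and 100% = background wells lacking eIF4GI fragment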
PERK inhibitor: blocks human PERK kinase; AID 1416; 220,000 compounds, 0.17% hits; inhibition, % at 5.6 µM; Q9NZJ5; CHO PERK-DD fusion, SEAP luminescence translation reporter;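 active = inhibition above the mean inhibition of all tested compounds plus 3 SD, set separately per screening campaign, cut at about 2.9% in these data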;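 note: PERK kinase domain activated by AP20187 dimerizer at 100 nM; 0% = DMSO with dimerizer and 100% = rapamycin at 8.4 µM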
Target sequence (Q9NZJ5 whole entry, looked up, the tested form may be a part): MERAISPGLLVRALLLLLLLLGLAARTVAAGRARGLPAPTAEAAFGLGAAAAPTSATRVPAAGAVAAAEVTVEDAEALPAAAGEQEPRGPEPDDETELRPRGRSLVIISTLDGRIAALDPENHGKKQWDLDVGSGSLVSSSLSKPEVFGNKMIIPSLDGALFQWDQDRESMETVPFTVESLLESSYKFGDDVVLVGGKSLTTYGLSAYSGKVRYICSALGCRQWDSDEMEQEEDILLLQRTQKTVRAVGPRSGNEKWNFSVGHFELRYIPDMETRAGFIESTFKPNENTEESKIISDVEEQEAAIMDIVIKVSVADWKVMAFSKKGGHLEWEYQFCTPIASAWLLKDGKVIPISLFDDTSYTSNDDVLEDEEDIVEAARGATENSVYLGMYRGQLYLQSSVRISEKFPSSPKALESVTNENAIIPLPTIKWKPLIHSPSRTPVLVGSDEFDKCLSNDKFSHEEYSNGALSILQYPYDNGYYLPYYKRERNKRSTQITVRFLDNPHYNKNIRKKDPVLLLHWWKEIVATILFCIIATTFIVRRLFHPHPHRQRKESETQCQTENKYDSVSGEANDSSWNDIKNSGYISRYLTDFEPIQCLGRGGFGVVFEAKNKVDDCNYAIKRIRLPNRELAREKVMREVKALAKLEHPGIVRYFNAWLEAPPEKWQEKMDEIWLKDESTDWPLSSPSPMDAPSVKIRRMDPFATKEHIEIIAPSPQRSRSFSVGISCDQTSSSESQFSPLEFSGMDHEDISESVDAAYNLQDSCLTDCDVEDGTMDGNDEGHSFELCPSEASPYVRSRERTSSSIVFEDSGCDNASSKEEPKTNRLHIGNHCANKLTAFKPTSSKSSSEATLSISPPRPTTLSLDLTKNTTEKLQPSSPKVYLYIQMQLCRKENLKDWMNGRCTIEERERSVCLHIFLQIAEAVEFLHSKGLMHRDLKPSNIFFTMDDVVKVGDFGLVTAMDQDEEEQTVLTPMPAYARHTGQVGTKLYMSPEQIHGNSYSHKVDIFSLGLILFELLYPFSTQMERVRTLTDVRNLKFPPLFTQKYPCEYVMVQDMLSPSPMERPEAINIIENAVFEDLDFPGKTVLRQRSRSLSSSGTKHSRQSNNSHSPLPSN
Insulin prom up: MIN6 insulin promoter up-regulation | 190,000 compounds, 0.3% hits | MIN6 insulin promoter-GFP reporter, high-content imaging; hits give high values | z-score at 5 µM;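 active = z-score above 3 at 5 µM with at least 500 cells counted in the well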
* = called active by the depositor; i = inactive; ? = inconclusive; . = not tested or not shown; + = active, no number; [ ] = another dose, or the depositor's remark.

SMILES | Autophagy mod | Insulin prom inh | eIF4E-4G inh | PERK inhibitor | Insulin prom up
CC(C)Sc1nc2ccccc2n1CC(=O)NCc1ccc2c(c1)OCO2 | i | 91.4* | 3.2 | -0.1 | 0.08
O=C1Nc2ccccc2/C1=N\c1sc2c(c1C(=O)Nc1ccccc1)CCCC2 | + | -118.8 | -1.2 | 0.6 | -1.32
CCn1c(Cn2nnc(-c3ccccc3)n2)nnc1SCC(=O)Nc1ccc(C(C)=O)cc1 | i | 9.7 | -6.2 | -1.0 | 4.86*
Cc1cc(C(=O)NCC(=O)OCC(=O)N(C(C)C)C(C)C)ccc1[N+](=O)[O-] | i | . | -1.7 | -0.2 | 0.2
COc1cccc(C(=O)Nc2nnc(-c3ccc(Cl)cc3)o2)c1 | . | . | -14.2 | . | 0.47
COC(=O)c1cccc(Cn2nc(C)c([N+](=O)[O-])c2C)c1 | i | 0.0 | 2.1 | 1.6 | .
CCN(CC)c1ccc2c(c1)OC(N)=C(C#N)C2c1cccnc1 (centres undefined) | + | . | 0.4 | -1.2 | -1.68
O=C1N/C(=C/c2ccc(N3CCCC3)cc2)C(=O)N1c1ccccc1 | + | -23.7 | 1.2 | -0.3 | 0.57
Cc1ccc(-c2csc3ncnc(SCC(=O)Nc4nnc(C)s4)c23)cc1 | i | -9.4 | -2.5 | 0.8 | -0.01
Cc1nc(C(=O)Nc2ccc(F)cc2)nn1-c1ccc([N+](=O)[O-])cc1 | i | 26.9 | -6.0 | 1.4 | 0.4
CCOc1ccc(C2NC(=O)C(C#N)=C(S)N2c2ccc(OC)cc2)cc1OC (centres undefined) | i | 80.0* | -0.8 | 0.5 | 0.16
CC1CC(C)CN(C(=O)CNS(=O)(=O)c2ccc(Br)s2)C1 (centres undefined) | i | -2.3 | 2.3 | -0.3 | -0.11
CC1=Nc2ccccc2/C1=C/c1sc(=N)n(-c2nccs2)c1O | + | -48.8 | 4.1 | -2.2 | 1.11
COc1ccc(-n2c(C)cc(C(=O)CCl)c2C)cc1 | + | -18.5 | -1.0 | 0.1 | 0.11
COc1ccccc1N1CCN(CC(=O)Nc2ccc(CN3CCCCC3)cc2)CC1 | i | 21.4 | 1.6 | -1.2 | -0.44
CCn1c(SCC(=O)NCc2ccc3c(c2)OCO3)nnc1-c1cccs1 | i | -31.8 | 67.7* | -0.4 | -0.19
CCCCN(C)CCNC(=O)c1nn(-c2ccc(OC)cc2)c(=O)c2c1c1ccccc1n2C | + | . | 1.4 | 0.0 | .
Cc1ccc(S(=O)(=O)N2CCN(C)CC2)c(C)c1 | i | . | -2.1 | -0.8 | -0.38
O=C1N/C(=C/c2ccc(N3CCOCC3)o2)C(=O)N1c1ccccc1 | i | 20.6 | 2.4 | 0.7 | 0.51
CCOC(=O)c1c(N)nn(C(=O)C(C)C)c1-c1ccc(OC)cc1 | i | 79.3* | -9.5 | 1.4 | 0.27
COc1ccc(O)c(-c2cc(C(F)(F)C(F)F)nc(-c3ccccc3)n2)c1 | i | -12.2 | -0.1 | 0.9 | -0.24
COc1cc2nc(SCC(=O)NC3CC3)n(CCC3=CCCCC3)c(=O)c2cc1OC | i | 55.6 | . | 0.4 | .
COC(=O)NC1CCC(NC(=O)OC)CC1 (centres undefined) | i | -33.3 | -30.0 | -0.8 | -1.07
O=C(NC(=S)Nc1ccc(N2CCOCC2)cc1)c1ccccc1 | i | . | 2.7 | 0.1 | 1.27
CC(C)CN(Cc1cc(=O)oc2cc3c(cc12)CCCC3)CC(C)C | . | . | 7.1 | 0.5 | -0.1
SMILES | Autophagy mod | Insulin prom inh | eIF4E-4G inh | PERK inhibitor | Insulin prom up
COc1ccc(NC(=O)CSc2nc(O)cc(=O)[nH]2)c(OC)c1 | . | . | 95.6* | -0.2 | -0.11
O=[N+]([O-])c1ccc(N2CCN(S(=O)(=O)c3ccc(Cl)cc3)CC2)cc1NCC1CCCO1 (centres undefined) | + | 25.7 | -11.8 | 0.8 | 0.49
COc1ccc(C2C(C(=O)Nc3ccccc3OC)=C(C)Nc3ncnn32)cc1 (centres undefined) | + | . | -1.4 | -0.1 | 0.98
c1cc(CSc2nnc(-c3ccc4c(c3)OCO4)o2)ccn1 | i | -7.1 | . | -0.1 | 0.4
O=[N+]([O-])c1ccc(OC(F)F)c(/C=N/n2cnnc2)c1 | . | . | 0.1 | 0.4 | 0.1
Cc1cc(NC(=O)CCC(=O)N(c2ccc(F)cc2)C(C(=O)NC2CCCC2)c2ccc(C)o2)no1 (centres undefined) | i | . | 1.4 | 0.4 | 0.8
O=C(c1ccccc1)c1c2c(cc3sc4ccccc4[n+]13)-c1cccc3cccc-2c13 | + | -233.3 | -57.2 | -0.5 | ?
Oc1ccccc1-c1cc(C(F)(F)C(F)F)nc(-c2ccccc2)n1 | i | . | -0.4 | 3.0* | 0.16
Cc1oc(C(C)(C)C)cc1C(N)=O | . | . | 0.5 | 3.0* | 0.19
Cc1ccc(NC(=O)CCC(=O)NNC(=O)COc2ccccc2)cc1C | i | -20.6 | -5.5 | 0.3 | 0.24
Cc1cc(/C=N/Nc2ccc([N+](=O)[O-])cn2)c(C)n1-c1ccc(C(=O)O)cc1 | i | 60.0 | 34.5* | 0.5 | -0.72
Cc1ccc(C2(C(F)(F)F)N=C3Sc4cc(C)ccc4N3C(=O)N2)cc1 (centres undefined) | i | 40.5 | 5.0 | 1.1 | 3.48*
Cc1ccc(-n2ncc(C(=O)Nc3cc(Cl)ccc3Cl)c2C2CCNCC2)cc1 | + | -5.9 | -1.2 | -0.4 | 0.1
COc1ccc(CNC(=O)CSc2ncn[nH]2)cc1 | i | -75.8 | -3.1 | 0.9 | .
Cc1cc(NS(=O)(=O)c2ccc(NC(=O)c3ccco3)cc2)no1 | + | . | 4.4 | 1.9 | 1.01
O=C(CN1CCC(NC(=O)c2ccco2)CC1)Nc1cccc2ccccc12 | i | 13.3 | -5.5 | -1.1 | -0.65
CCN1CCN(c2ncc(C(=O)Nc3cc(Cl)ccc3OC)c3ccccc23)CC1 | + | -77.8 | -9.4 | -1.1 | -0.08
Cc1ccc(NC(=O)CN(C)S(=O)(=O)c2cccs2)cc1C | i | -8.3 | -8.5 | -0.8 | 0.73
CCOC(=O)c1ccc(NC(=O)c2cc3ccccc3o2)cc1 | i | 63.0* | 8.3 | 0.8 | .
O=C1NCN(c2ccccc2)C12CCN(CCCC(c1ccc(F)cc1)c1ccc(F)cc1)CC2 | + | -6.7 | 6.2 | 0.5 | -0.77
COc1ccc(-c2nc3ccccc3s2)cc1O | i | 85.7* | -1.9 | 0.4 | -0.06
Cc1cc(C)c(NC(=O)COc2ccccc2C(=O)Nc2ccc3c(c2)oc2ccccc23)c(C)c1 | + | -36.1 | -33.1 | 1.8 | -0.92
CCC(=O)Nc1ccc(C(=O)OCC(=O)c2ccc(C)c([N+](=O)[O-])c2)cc1 | i | 10.3 | -1.1 | 0.7 | 3.37*
O=C(Nc1ccon1)c1cccc(S(=O)(=O)N2CCCCC2)c1 | i | . | 2.1 | 0.1 | 3.46*
CCCCCOCC1CC(C/C(C)=N/Nc2nc(-c3ccccc3)cs2)C(=O)O1 (centres undefined) | i | 33.3 | 8.0 | 0.5 | .
O=C(Nc1ccc(Cl)cc1)N1CC=CCC1 | i | 63.0* | 0.8 | 1.2 | -1.04
